The campaign covered roughly 52,000 compounds. About 1,700 (3.3%) were called active. Many of the other results were omitted from the sample, so actives are more common in it than they were. Values without a mark were called inactive. Cut-off read from the data, not from the text of the source: active = survival mostly below about 52% (no sharp cut-off); inactive = mostly above about 56%.

The assay deals with Wild type. The assay is described as follows: growth inhibition of S. aureus wild type versus tarO mutant, primary screen, teichoic acid synthesis inhibitors, RN4220, OD600 (AID 463173). The following applies: S. aureus RN4220 wild type/DeltatarO growth, OD600, 18 h, stronger effect = lower value, screened at 18.75 µg/mL (by protocol).
Consider `COC(=O)c1c(NC(=O)c2c(OC)cccc2OC)sc2c1CCCC2`, for which the survival was 3% (active).

For `CCCCc1nc2ccccc2c(C(=O)O)c1C`, the survival was 106%. The result for `CCCCC(=O)Nc1nnc(SCc2cc(=O)n3cc(C)ccc3n2)s1` reads 63%; that for `Cc1ccc(NC(=O)C2(c3cccs3)CCOCC2)cc1Cl`, 75%; that for `CCCOC(=O)c1ccc(Nc2c(C(=O)OCC)cnc3c(C)cc(Cl)cc23)cc1`, 4% (active). The figure for `CC1CCc2nc3ncn(Cc4ccccc4F)c(=O)c3cc2C1` (centres undefined) is 53%; for `CCS(=O)(=O)N1CC(=O)N(c2cccc(C)c2C)C(C)(C(=O)NC2CCCCC2)C1` (centres undefined) it is 89%. Regarding `Cn1c(=O)c2c(-c3ccccc3)n3c(c2n(C)c1=O)C(c1cccc([N+](=O)[O-])c1)Nc1ccccc1-3` (centres undefined), the survival is 31%. Consider `O=C(Cn1c(=O)n(Cc2ccco2)c(=O)c2sc3ccccc3c21)Nc1ccc(F)cc1F`, for which the survival is 84%. In the case of `Cc1ccc(Cl)cc1N1CCN(C(=O)c2cc3ccc4cccnc4c3[nH]2)CC1`, the survival was 129%. With `Cc1cc(Nc2ccccc2F)n2nc(-c3ccccc3)nc2n1`, the survival was 84%. Take `O=C(CCS(=O)(=O)c1ccccc1)N(Cc1cccnc1)c1nc2ccc(F)cc2s1`: the survival was 124%. `O=C(Nc1c(C(=O)N2CCN(c3ccccc3)CC2)oc2ccccc12)c1ccco1`: the survival is 10% (active).

As to `CCc1nc2ccccc2n1CC(C)C(=O)O` (centres undefined), the survival is 108%. For `Cc1cc(Nc2cccc(F)c2)n2nc(-c3ccco3)nc2n1`, the survival is 69%. Turning to `O=c1c2c3c(sc2nnn1Cc1ccc(Br)cc1)CCCC3`, the survival is 28%. For the molecule `COc1ccc2cc(C(=O)NCc3ccc4c(c3)CCN4C(=O)c3ccccc3)[nH]c2c1`, the survival was -3% (active). The figure for `CC1=C(c2ccc(C)c(C)c2)S(=O)(=O)N=C1N1CCC(C(=O)N2CCCCC2)CC1` is 129%; for `Cc1ccc(NC(=O)C(Cc2ccccc2)n2cccc2)cc1` (centres undefined) it is 96%.

With `Cc1ccccc1NC(=O)CSc1nnc(C)c(=O)[nH]1`, the survival is 89%. With `CCc1nn(CC(=O)Nc2ccc(C)cc2C)c(=O)c2cc3sccc3n12`, the survival is 90%.

In the case of `Cc1cc(F)ccc1S(=O)(=O)Nc1ccc2oc3c(c2c1)CC(C)CC3` (centres undefined), the survival is -6% (active). With `COc1ccc(-n2c(=O)c3ccccc3n(CC(=O)Nc3ccccc3OC)c2=O)cc1`, the survival was 89%. Consider `CC(C)N(Cc1ccccc1)C(=O)CN1C(=O)CSc2ccc(S(=O)(=O)N3CCCC3)cc21`, for which the survival is 100%.

Consider `Cc1nn(CCC(=O)N2CCN(c3ccccc3)CC2)c(C)c1S(=O)(=O)N1CCCC1`, for which the survival is -6% (active). With `Cc1ccc(Cl)cc1N1CCN(CCCNC(=O)c2ccc3nc(N4CCCCC4)sc3c2)CC1`, the survival was 45%. Take `CCOC(=O)c1c(-c2ccc(C)cc2)csc1NC(=O)c1nc(SCC)ncc1Cl`: the survival was 78%.

For the molecule `Cc1ccc(CNC(=O)CCCCCn2c(=O)[nH]c3ccccc3c2=O)cc1`, the survival was 146%. Turning to `COc1ccc(C(=O)NNc2ncnc3c2cnn3-c2ccc(C)cc2C)cc1`, the survival is -3% (active). The figure for `Cc1nc2nc(SCC(=O)NCc3ccccc3)nn2c(C)c1Cc1ccccc1Cl` is 128%; for `Cc1cccc(N2CCN(Cc3nnc(-c4ccc5c(c4)OCO5)o3)CC2)c1C` it is 83%. In the case of `CCOc1cc(C(=O)N2CCn3c4c(c5cc(C)ccc53)CCCC42)cc(OCC)c1OCC` (centres undefined), the survival was 67%. For the molecule `O=C1c2ccccc2-c2onc3c(Br)cc(NC4CCCCC4)c1c23`, the survival is 86%. In the case of `CCC(=O)N1CCc2cc(S(=O)(=O)NC(CC(C)C)C(=O)NCCc3ccccc3)ccc21` (centres undefined), the survival is 127%. `O=C1CC(CSc2nnnn2-c2ccccc2)=NN1`: the survival is 128%. Take `COc1ccc(CNC(=O)c2ccc(CS(=O)(=O)c3ccccc3OC)o2)cc1`: the survival was 76%.

`COc1cc(OC)c(N(C)C(=O)CSc2c3c(nc4ccc(Cl)cc24)CCCC3)cc1Cl`: the survival is 2% (active).

As for `CCCCCCn1c(/C=C/c2ccccc2)nc2ccccc21`, the survival was 0% (active). Regarding `Cc1c(C(=O)NCc2ccc(N(C)C)cc2)oc2c1-c1nn(Cc3cccc(Cl)c3)cc1CC2`, the survival was 91%. As for `O=C(NC1CCCCC1)C(c1ccco1)N(C(=O)C1COc2ccccc2O1)c1cccc(F)c1` (centres undefined), the survival was 132%.

In the case of `CCOC(=O)Cn1c(=O)sc2ccccc21`, the survival was 116%. The figure for `N#CC1=C(N)SC(N)=C(C#N)C1c1cc2c(cc1Cl)OCO2` is 112%; for `COC(=O)c1sc2cccc(F)c2c1S(=O)(=O)Nc1ccc(N(C)C)cc1` it is 53%; for `CC1CCN(C(=O)CSc2nc3c([nH]c4ccccc43)c(=O)n2-c2ccccc2)CC1` it is 83%. For `CCCCCOc1ccccc1Cn1c(=O)oc2ccc(C)cc21`, the survival is 15% (active). With `COc1ccc(-c2cc(C)no2)cc1S(=O)(=O)N1CC(C)Oc2ccccc21` (centres undefined), the survival is -6% (active).

`COc1ccc(CNC(=O)c2cc3sccc3n2CC(=O)c2ccccc2)cc1`: the survival is 110%. On to `CCN1CCN(C(c2ccc(F)cc2)c2sc3nc(-c4ccco4)nn3c2O)CC1` (centres undefined), for which the survival was 131%.

On to `Cc1ccc(-c2noc(CCC(=O)N(C)c3ccccc3F)n2)cc1`, for which the survival was 4% (active). `O=C(NCCc1ccc(Cl)cc1)C1COc2ccccc2C1` (centres undefined): the survival was 88%. For the molecule `COc1ccc(-c2nnc(SCC(=O)Oc3c(C)cccc3C)o2)cc1OC`, the survival is 117%.

For `COc1ccc(NC(=O)C2CCCN(S(=O)(=O)c3c(C)[nH]c(=O)[nH]c3=O)C2)cc1OC` (centres undefined), the survival is 130%. The result for `Cn1c(C=Nc2ccc(Cl)cc2)nc2ccccc21` reads 111%; that for `Cc1ccc(Cn2c(CNC(=O)Cc3cccc([N+](=O)[O-])c3)nc3cccnc32)cc1`, 67%.

The record behind these values is PubChem BioAssay AID463173 (ICCB-Longwood Screening Facility, Harvard Medical School, 2010).
